Here are results for ten compounds from PubChem BioAssay (NCI).

About 83,000 compounds went through this panel and 20% of them were active in at least one assay; those are over-represented in the sample as a whole.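 Values shown are percent growth following 48 h exposure of cells in 96-well plates to a single concentration of compound; below 10 was considered active.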 A number with no mark means an inactive call. The source made the active and inactive calls.

Some test systems named below: RPMI-8226 leukemia; OVCAR-8 ovarian; OVCAR-5 ovarian; OVCAR-4 ovarian; IGROV1 ovarian; OVCAR-3 ovarian; HS 578T breast; NCI/ADR-RES ovarian; T-47D breast; BT-549 breast; MDA-MB-435 melanoma; SW-620 colon; MCF7 breast; HCT-116 colon; KM12 colon; HCC-2998 colon; SK-OV-3 ovarian.
What all share (assay): NCI-60 one-dose screen, 48 h (100 = growth as untreated, 0 = no growth, -100 = all killed)
Common to all, as to conditions: 10 µM unless noted

Take `O=C(/C(=C/c1cccc([N+](=O)[O-])c1)c1ccccc1)c1ccccc1`: the growth was -7.27% (active) with RPMI-8226 leukemia; 13% in the assay with OVCAR-8 ovarian; 74.5% with OVCAR-5 ovarian; 42.9% with OVCAR-4 ovarian; 60.4% in the assay with IGROV1 ovarian; 23.4% with OVCAR-3 ovarian. Moreover, the growth in the assay on HS 578T breast was 44.9%; in the assay with NCI/ADR-RES ovarian, 35.8%; in the assay with T-47D breast, 69.8%; in the assay on BT-549 breast, 33.1%; with MDA-MB-435 melanoma it was 7.47% (active); with SW-620 colon it was 10.9%. Also, the growth in the assay with MCF7 breast is 26.7%; in the assay with HCT-116 colon, 8.24% (active); with KM12 colon, 18.3%.
Take `Cc1c(N(C)CS(=O)(=O)O)c(=O)n(-c2ccccc2)n1C`: the growth with RPMI-8226 leukemia is 99.2%; with OVCAR-8 ovarian, 109%; in the assay with OVCAR-5 ovarian, 106%; with OVCAR-4 ovarian it was 116%; in the assay with IGROV1 ovarian, 103%; in the assay on OVCAR-3 ovarian, 118%. Also, the growth in the assay with HS 578T breast was 125%; in the assay with NCI/ADR-RES ovarian, 109%; in the assay on T-47D breast, 107%; in the assay on BT-549 breast, 96.5%; with MDA-MB-435 melanoma, 103%; with SW-620 colon, 108%. Moreover, the growth is 105% in the assay with HCT-116 colon, 121% in the assay with HCC-2998 colon and 109% in the assay with KM12 colon.
For `CCN(CC)c1ccc(N=Nc2cc(Cl)ccc2Cl)c(NC(=O)CCC(=O)O)c1`, the growth in the assay on RPMI-8226 leukemia was 97.6%; with OVCAR-8 ovarian it was 89.2%; with OVCAR-5 ovarian, 92.5%; in the assay with IGROV1 ovarian it was 92.2%; in the assay on OVCAR-3 ovarian it was 96.8%; in the assay on HS 578T breast, 95.1%. The growth in the assay with NCI/ADR-RES ovarian is 95.5%; with T-47D breast, 90.2%; in the assay on BT-549 breast, 120%; with MDA-MB-435 melanoma, 115%; in the assay on SW-620 colon, 105%; in the assay on MCF7 breast it was 93.2%. Moreover, the growth with HCT-116 colon is 99.7%; with HCC-2998 colon, 107%; in the assay with KM12 colon, 101%.
As for `c1ccc(N2CCN(c3nncc4ccccc34)CC2)nc1`, the growth in the assay on RPMI-8226 leukemia is 107%; with OVCAR-8 ovarian it was 97.8%; in the assay with OVCAR-5 ovarian it was 105%; with OVCAR-4 ovarian, 109%; in the assay on IGROV1 ovarian, 116%; in the assay on OVCAR-3 ovarian, 99.9%. Further, the growth was 109% in the assay on HS 578T breast; 109% with NCI/ADR-RES ovarian; 101% in the assay on T-47D breast; 104% in the assay on BT-549 breast; 104% in the assay with MDA-MB-435 melanoma; 104% in the assay with SW-620 colon. In addition, the growth in the assay on MCF7 breast was 105%; in the assay on HCT-116 colon it was 103%; in the assay on HCC-2998 colon, 117%; in the assay with KM12 colon it was 104%.
As for `CC(NC(=O)C(C)Oc1ccc(Cl)cc1Cl)C(=O)O` (stereo not drawn), the growth is 125% in the assay on RPMI-8226 leukemia; 107% with OVCAR-8 ovarian; 95.7% with OVCAR-5 ovarian; 102% in the assay on SK-OV-3 ovarian; 84.8% with IGROV1 ovarian; 96.7% in the assay on NCI/ADR-RES ovarian. Moreover, the growth in the assay on T-47D breast was 108%; with BT-549 breast, 108%; in the assay with MDA-MB-435 melanoma, 104%; in the assay with SW-620 colon, 105%; with MCF7 breast, 99.1%; in the assay on HCT-116 colon, 89.6%. Besides, the growth with HCC-2998 colon was 94.4%; in the assay with KM12 colon, 109%.
With `O=C(O)c1ccccc1C(=O)OC1CCCC2CCCC21` (stereo not drawn), the growth with RPMI-8226 leukemia was 111%; in the assay with OVCAR-8 ovarian it was 106%; in the assay with OVCAR-5 ovarian, 99.2%; in the assay with SK-OV-3 ovarian it was 112%; in the assay on OVCAR-3 ovarian, 122%; in the assay on NCI/ADR-RES ovarian, 99%. Besides, the growth with T-47D breast is 96.1%; in the assay on MDA-MB-435 melanoma, 118%; in the assay with SW-620 colon, 111%; in the assay with MCF7 breast it was 94.6%; in the assay with HCT-116 colon, 112%; in the assay with HCC-2998 colon, 98.5%. The growth in the assay with KM12 colon is 106%.
As to `COc1cc2c(-c3nc4cc(Cl)c(F)cc4s3)cc(=O)oc2c(C)c1OC`, the growth in the assay with RPMI-8226 leukemia was -56% (active); in the assay with OVCAR-8 ovarian, -58.8% (active); with OVCAR-5 ovarian, -65.5% (active); in the assay with OVCAR-4 ovarian it was -92.9% (active); with IGROV1 ovarian it was -43.6% (active); in the assay on OVCAR-3 ovarian it was -98.6% (active). The growth in the assay on HS 578T breast is -0.186% (active); in the assay with NCI/ADR-RES ovarian, -10% (active); in the assay with T-47D breast, -14.1% (active); in the assay with BT-549 breast, -81.8% (active); in the assay with MDA-MB-435 melanoma it was -57.8% (active); in the assay on SW-620 colon, -58.3% (active). Further, the growth in the assay on MCF7 breast is -57.8% (active); in the assay on HCT-116 colon it was -2.68% (active); in the assay with KM12 colon it was -89.7% (active).
For the compound `Clc1ccc2nc(Cl)c3ccccc3c2c1`, the growth was 70.9% with RPMI-8226 leukemia; 50.8% in the assay with OVCAR-8 ovarian; 78% in the assay with OVCAR-5 ovarian; -42.6% (active) in the assay on OVCAR-4 ovarian; 48.6% in the assay on IGROV1 ovarian; 35.3% in the assay on OVCAR-3 ovarian. Further, the growth in the assay on HS 578T breast was 56.8%; in the assay on NCI/ADR-RES ovarian, 74.8%; in the assay with T-47D breast it was -13.9% (active); in the assay with BT-549 breast, 89.6%; with MDA-MB-435 melanoma it was 50.3%; in the assay on SW-620 colon it was 78.3%. For the same compound, the growth with HCT-116 colon was 19.4%; with HCC-2998 colon, 89.3%; in the assay with KM12 colon, 55.7%.
Regarding `COC(=O)c1ccc2c(c1)nc(-c1ccc(O)c(OC)c1)n2-c1cc(C(C)(C)C)[nH]n1`, the growth in the assay on RPMI-8226 leukemia was 72.8%; in the assay on OVCAR-8 ovarian it was 98.8%; with OVCAR-5 ovarian, 117%; in the assay with OVCAR-4 ovarian it was 111%; with IGROV1 ovarian, 101%; in the assay on OVCAR-3 ovarian it was 98.1%. Moreover, the growth in the assay on HS 578T breast was 98.2%; in the assay with NCI/ADR-RES ovarian, 98.4%; in the assay on T-47D breast, 92.3%; in the assay on BT-549 breast it was 108%; in the assay on SW-620 colon, 104%; in the assay with MCF7 breast, 83.6%. In addition, the growth with HCT-116 colon was 93.5%; in the assay with HCC-2998 colon, 115%; in the assay on KM12 colon it was 96.9%.
With `NC(N)=NC(N)=NCCCc1ccccc1`, the growth in the assay on RPMI-8226 leukemia is 62.6% [100 µM]; with OVCAR-8 ovarian it was 71.1% [100 µM]; in the assay with OVCAR-5 ovarian it was 76.3% [100 µM]; in the assay with OVCAR-4 ovarian, 70% [100 µM]; in the assay on IGROV1 ovarian, 53.1% [100 µM]; in the assay with OVCAR-3 ovarian, 56.9% [100 µM]. Moreover, the growth with NCI/ADR-RES ovarian is 81.2% [100 µM]; in the assay on T-47D breast it was 53.7% [100 µM]; with BT-549 breast, 49.5% [100 µM]; in the assay with MDA-MB-435 melanoma, 60.5% [100 µM]; with SW-620 colon, 77.8% [100 µM]; in the assay with MCF7 breast, 59.2% [100 µM]. The figures for the growth in the assay with HCT-116 colon, in the assay with HCC-2998 colon and with KM12 colon were 50.6% [100 µM], 68.5% [100 µM] and 78.1% [100 µM], respectively.
